Data as given in PubChem BioAssay.

These compounds were tested on XIP peptide (Xip251-270) (assay: compounds binding XIP fragment 251-270 – biochemical, small-molecule microarray, fluorescence 635/667 nm, 0.5 µg/mL protein, primary screen (AID 1183)). Conditions: fluorescence 635 nm, higher = more signal.

| Compound | composite z-score |
| --- | --- |
| COc1ccc([Si](C)(C)[C@@H]2[C@@H](CCO)O[C@]3(C(=O)N(Cc4ccc(NC(=O)[C@H](C)O)cc4)c4ccccc43)[C@H]2C)cc1 | 0.752 |
| O=C(NCc1ccccc1)[C@@]1(CCS(=O)(=O)c2ccccc2)COC(c2ccc(OCCCO)cc2)=N1 | 0.881 |
| C=C(C)[C@@H]1CC=C(C(O)C2C=CC3C(=O)NC(=O)C3N2Nc2ccccn2)CC1 (stereo partly specified) | 0.718 |
| CCOC(=O)[C@H]1C/C=C/C[C@H](C(=O)OCC)C(=O)O[C@H]2[C@@H](OC)O[C@H](CO)[C@@H](OC(=O)Nc3ccc(Br)cc3)[C@@H]2OC1=O | 0.867 |
| C=CCC(OC(C)=O)[C@@H]1[C@@H](N(Cc2ccc(-c3ccccc3)cc2)C(=O)c2ccc(C)cc2)c2cc(OCCCO)ccc2N1C(=O)c1ccc(-c2ccccc2)cc1 (stereo partly specified) | -0.322 |
| C=CC[C@]1(C(=O)O)N=C(c2ccc(OCCCO)cc2)O[C@H]1c1ccccc1N=[N+]=[N-] | -0.519 |
| CN(C)CCCC[C@@H]1NC(=O)[C@@H]2C[C@H](C(=O)NCCCCCNC(=O)CS)[C@H](c3ccc(O)cc3)N2C1=O | -0.279 |
| C=CC[C@]1(C(N)=O)N=C(c2ccc(OCCCO)cc2)O[C@H]1c1ccccc1CN=[N+]=[N-] | -0.313 |
| C[C@H]1NC(=O)[C@@H](C)NC(=O)[C@@]23C(=O)N[C@@H](Cc4ccccc4)C2[C@H](C)[C@@]2(C)O[C@H]2C3/C=C/C/C=C\CNC1=O (stereo partly specified) | -0.166 |
| C[C@]1(C(=O)NCCN2CCOCC2)c2ccccc2C(=O)N(Cc2ccccc2)[C@H]1c1ccc(CO)cc1 | 0.78 |
| C[C@@H]1NC(=O)[C@H](Cc2ccccc2)NC(=O)[C@@]23C(=O)N[C@@H](Cc4ccccc4)C2[C@H](C)[C@@]2(C)O[C@H]2C3/C=C/C/C=C\CNC1=O (stereo partly specified) | 0 |
